Test systems include HCT-15 colon; HT29 colon; SNB-75 CNS; SNB-19 CNS; U251 CNS; PC-3 prostate; SK-MEL-5 melanoma; UACC-62 melanoma; LOX IMVI melanoma; SK-MEL-28 melanoma.
Holding throughout (assay): NCI-60 one-dose screen, 48 h (100 = growth as untreated, 0 = no growth, -100 = all killed)
Common to all, as to settings: 10 µM unless noted

The structures appear in SMILES notation. Compounds without any hit were thinned out: in the full panel of roughly 83,000, 20% have a hit.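 48-hour exposure, single concentration, 96-well plates; percent growth endpoint where 0 means no net growth. Active: below 10.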 Values without a mark were called inactive. Calls of active or inactive are those of the source.

`COc1ccc(C2=NNC(c3ccc(Oc4nc5c(c(=O)n(C)c(=O)n5C)n4C)c(OC)c3)C2)cc1` (stereo not given): the growth in the test with HCT-15 colon was 93.8%; with HT29 colon, 95.5%; with SNB-75 CNS, 78.7%; in the test on SNB-19 CNS, 87.6%; in the test on U251 CNS, 83.2%; with PC-3 prostate, 101%. Further, the growth is 85.3% in the test with SK-MEL-5 melanoma, 81.2% with UACC-62 melanoma, 91.4% in the test on LOX IMVI melanoma and 97.1% in the test on SK-MEL-28 melanoma.
As to `Nc1c(C(=O)Nc2ccccc2)sc2nc3c(cc12)C(=O)CCC3`, the growth is 27.2% in the test on HCT-15 colon; 4.34% (active) in the test with HT29 colon; 12.4% in the test with SNB-75 CNS; 36.1% in the test with SNB-19 CNS; 25.7% in the test with U251 CNS; 21.6% in the test with PC-3 prostate. The growth in the test on SK-MEL-5 melanoma was 25.7%; in the test with UACC-62 melanoma, 44.1%; in the test on LOX IMVI melanoma, 51.2%; in the test with SK-MEL-28 melanoma it was 58.7%.
For `O=C(Nc1ccc(-n2ccc3c(NC(=O)c4ccccc4)nccc32)cc1)c1ccc(N2CCOCC2)c(C(F)(F)F)c1`, the growth in the test with HCT-15 colon was 20%; in the test on HT29 colon, 2.44% (active); in the test on SNB-75 CNS, 23.5%; in the test with SNB-19 CNS it was 44.6%; with U251 CNS, 14.4%; in the test with PC-3 prostate it was 35.7%. Moreover, the growth with SK-MEL-5 melanoma is 23.7%; with UACC-62 melanoma it was 49.4%; in the test with LOX IMVI melanoma, 13.4%; in the test on SK-MEL-28 melanoma, 25.3%.
Consider `COc1cccc(/C(C)=N/NC(=O)CSc2nc3ccccc3c(=O)n2CCc2ccc(S(N)(=O)=O)cc2)c1`, for which the growth in the test on HCT-15 colon is 69.7%; in the test on HT29 colon, 2.6% (active); with SNB-75 CNS it was 42.1%; in the test on SNB-19 CNS, 24.7%; with U251 CNS, -55.4% (active); with PC-3 prostate it was 7.25% (active). The growth in the test with SK-MEL-5 melanoma is 1.45% (active); in the test with UACC-62 melanoma it was 25.1%; in the test with LOX IMVI melanoma, 26%; with SK-MEL-28 melanoma, 67.5%.
Regarding `O=C1C=CN2C(=O)CC=CC2[C@@H]1O` (stereo not given in full), the growth with HCT-15 colon was 138%; in the test on HT29 colon it was 110%; with SNB-75 CNS it was 94.1%; in the test on SNB-19 CNS, 130%; with U251 CNS, 120%; in the test on PC-3 prostate, 94.9%. In addition, the growth was 109% with SK-MEL-5 melanoma, 115% with UACC-62 melanoma, 100% with LOX IMVI melanoma and 110% with SK-MEL-28 melanoma.
Take `CS(=O)(=O)c1ccc(C(=O)N/N=C/c2ccccc2Cl)cc1`: the growth is 102% in the test on HCT-15 colon; 104% in the test on HT29 colon; 84.9% with SNB-75 CNS; 95.1% in the test on SNB-19 CNS; 90.3% with U251 CNS; 99% in the test on PC-3 prostate. The growth in the test on SK-MEL-5 melanoma is 111%; in the test on UACC-62 melanoma, 98.5%; in the test with LOX IMVI melanoma, 99.9%; in the test on SK-MEL-28 melanoma, 103%.
As to `CSc1nc(N)c2[nH]c(-c3cc4ccccc4[nH]c3=O)nc2n1`, the growth is 64.8% in the test on HCT-15 colon; 94.2% in the test on HT29 colon; 113% with SNB-75 CNS; 109% in the test with SNB-19 CNS; 84.7% with U251 CNS; 78.7% in the test with PC-3 prostate. For the same compound, the growth in the test on SK-MEL-5 melanoma was 100%; in the test on UACC-62 melanoma, 83.4%; with LOX IMVI melanoma, 69.9%; with SK-MEL-28 melanoma, 116%.
With `CS(=O)(=O)c1ccc(C(=O)N/N=C/c2ccc3c(c2)OCO3)cc1`, the growth in the test on HCT-15 colon was 100%; in the test on HT29 colon it was 88.9%; in the test on SNB-75 CNS, 94.4%; in the test with SNB-19 CNS, 98.5%; in the test with U251 CNS it was 92.3%; with PC-3 prostate, 92%. In addition, the growth was 106% with SK-MEL-5 melanoma, 98% in the test on UACC-62 melanoma, 96.5% with LOX IMVI melanoma and 114% in the test with SK-MEL-28 melanoma.
As to `CCN(CC)c1ccc2c(cc1=O)[C@@H](NC(C)=O)CCc1cc(OC)c(OC)c(OC)c1-2`, the growth in the test with HCT-15 colon is 30%; in the test on HT29 colon it was -26.4% (active); with SNB-75 CNS it was 22.1%; in the test with SNB-19 CNS it was 40.8%; in the test on U251 CNS, 11.8%; in the test on PC-3 prostate, 31.7%. Besides, the growth with SK-MEL-5 melanoma was 7.17% (active); in the test on UACC-62 melanoma, 19.4%; with LOX IMVI melanoma, 25.1%; with SK-MEL-28 melanoma, 62.3%.
On to `CN(C)c1nc(-c2cccs2)n2nc(-c3ccco3)cc2n1`, for which the growth with HCT-15 colon was 79.4%; with HT29 colon, 93.4%; in the test on SNB-75 CNS, 86.5%; in the test with SNB-19 CNS, 102%; in the test on U251 CNS, 93.6%; with PC-3 prostate, 91.2%. Further, the growth in the test with SK-MEL-5 melanoma is 94.1%; in the test with UACC-62 melanoma, 89.7%; with LOX IMVI melanoma it was 77.6%; in the test with SK-MEL-28 melanoma, 117%.
On to `COc1ccc2c(c1)C1=NN(C(=O)CO)[C@H](c3ccc(OC(F)(F)F)cc3)[C@@H]1CC2`, for which the growth in the test with HCT-15 colon was 84.7%; in the test on HT29 colon it was 92.3%; in the test with SNB-75 CNS, 90.3%; with SNB-19 CNS, 93.4%; in the test on U251 CNS, 87.3%; in the test on PC-3 prostate, 72.9%. In addition, the growth was 83.4% in the test with SK-MEL-5 melanoma, 76.3% with UACC-62 melanoma, 88.7% in the test with LOX IMVI melanoma and 121% with SK-MEL-28 melanoma.
As for `ClC1(Cl)C2CCCCCCC21` (stereo not given), the growth in the test with HCT-15 colon is 107%; with HT29 colon, 97.5%; with SNB-75 CNS, 97.2%; in the test with SNB-19 CNS it was 99.6%; in the test with U251 CNS it was 109%; with PC-3 prostate, 98.7%. In addition, the growth in the test with SK-MEL-5 melanoma is 110%; in the test with UACC-62 melanoma, 103%; with LOX IMVI melanoma, 108%; in the test with SK-MEL-28 melanoma, 107%.

For the origin of these results see PubChem BioAssay (NCI).
